Measured values: PubChem BioAssay AID745 (Emory University Molecular Libraries Screening Center, 2007)
Among all 33,000 compounds or so, about 40 (0.1%) were called active. The list comes from a sample in which actives are over-represented; it also holds similar structures and randomly drawn compounds. Unmarked numbers belong to inactive results. Cut-off read from the data, not from the text of the source: active = z-score below about -3; inactive = the rest.

assay: inhibitors of measles virus growth in cells, primary screen, measles RdRp inhibitor project, cell-based, single point, HTS (AID 745); conditions: infected Vero cells, GFP fluorescence, 64 h; hits give low values

Row | Structure (SMILES) | z-score
1 | CC(C)CC(=O)N1CCN(Cc2cccc(Cl)c2)CC1 | -4 (active)
2 | CCCCNC(=O)c1cnn2c(C)c(Cc3ccccc3)c(C)nc12 | -0.18
3 | CC1Cc2nc(SCC(=O)Nc3cccc(Cl)c3)n(C)c(=O)c2S1 (stereo not drawn) | 0
4 | COC(=O)c1c(NC(=O)c2ccc(S(=O)(=O)N3CC(C)CC(C)C3)cc2)sc2c1CC(C)(C)NC2(C)C (stereo not drawn) | -0.34
5 | CC(=O)N1CCc2cc(Br)cc(S(=O)(=O)NCCCN3CCCCCC3)c21 | 0.64
6 | COc1cc(C2CC(=O)c3cnc(NC(C)=O)nc3C2)cc(OC)c1OC (stereo not drawn) | 1.22
7 | Clc1ccc(-c2ncnn2-c2cccc(Cl)c2)cc1 | -0.25
8 | O=C(O)c1ccc(-n2cnnn2)cc1 | 1.04
9 | Cc1ccc(S(=O)(=O)N2N=C(c3ccccc3)CC2c2ccccc2Cl)cc1 (stereo not drawn) | 0.52
10 | C=CCN1C(=O)c2ccccc2Sc2ccc(C(=O)NCCOC)cc21 | 1.28
11 | CCOC(=O)c1cnc2ccc(Cl)cc2c1Nc1ccc2c(c1)OCCO2 | -0.29
12 | CCOc1sc2nc(C)n(CC(=O)Nc3ccc(N(C)C)cc3)c(=O)c2c1C | -1.08
13 | Cc1cccc(NC(N)=Nc2nc(CSc3ccc(Cl)cc3)cc(=O)[nH]2)c1 | 0.03
14 | Cc1cccc(C)c1NC(=O)CSc1ccc([N+](=O)[O-])cn1 | 0.01
15 | O=C(Nc1c(C(=O)N2CCC(Cc3ccccc3)CC2)cnn1-c1ccccc1)c1ccc(Br)cc1 | 0.43
16 | O=C(c1ccc(-n2c(=S)[nH]c3ccccc3c2=O)cc1)N1CCN(C2CCCCC2)CC1 | -0.06
17 | CCOc1ccc(N=C2NC(=O)C(CC(=O)Nc3ccc(Br)cc3)S2)cc1 (stereo not drawn) | -0.81
18 | CCOc1ccc(Nc2cc(C(=O)NCCN3CCCC3)c3ccccc3n2)cc1 | -0.89
19 | CC(C)(C)c1nnc(Nc2ccc3c(c2)OCO3)[nH]c1=O | -0.67
20 | O=C(NCc1ccccc1)c1ccc(CSCc2ccccc2Cl)o1 | -0.18
21 | CCn1cc(C(=O)Nc2cc(Cl)ccc2OC)c(=O)c2ccc(C)nc21 | 0.75
22 | CC(C)c1ccc(NS(=O)(=O)c2ccc3[nH]cc(C(=O)NC4CCCC4)c(=O)c3c2)cc1 | -2.24
23 | Cc1ccc(S(=O)(=O)C2(C(=O)N(C)Cc3ccccc3)CC2)cc1 | 0.74
24 | COc1ccc(-c2nc3ccccc3n2Cc2ccccc2)cc1OC | 0.26
25 | Cc1ccc2nc(-c3ccccc3)c(Nc3ccccc3C)n2c1 | -1.03
26 | CC(=O)c1cccc(N2C(=O)c3ccc(C(=O)OCC(=O)c4cccc([N+](=O)[O-])c4)cc3C2=O)c1 | -0.12
27 | CCOCCOC(=O)C1=C(C)NC(=O)NC1c1cccc([N+](=O)[O-])c1 (stereo not drawn) | 4.15

Row | Structure (SMILES) | z-score
28 | O=C(c1oc(=O)c2ccccc2c1-c1ccccc1)N1CCc2ccccc21 | 0.81
29 | CCN(CC)C(=O)C1c2cc(OC)c(OC)cc2C(=O)N(C)C1c1ccc(SC)cc1 (stereo not drawn) | 0.35
30 | O=C1C2C3c4ccccc4C(C(=O)O)(c4ccccc43)C2C(=O)N1c1ccccc1Cl (stereo not drawn) | -0.65
31 | O=C1CCCc2oc3c(cc(NS(=O)(=O)c4ccc(Cl)cc4)c4ccccc43)c21 | -0.4
32 | COc1ccc(C=Cc2nc3ccccc3[nH]2)cc1 | -0.15
33 | CCC(C(=O)NCCC(C)C)N1C(=O)CSc2ccc(C(C)(C)C)cc21 (stereo not drawn) | 0.55
34 | COc1cc(NC(=O)c2noc3c2CCCCC3)c(OC)cc1Cl | -0.93
35 | Cc1cccc(C(=O)Nc2ccc(-c3nc4cc(C(C)(C)C)ccc4o3)cc2)c1 | -0.77
36 | O=C(Nc1ccc(Oc2ccccc2)cc1)c1cn(-c2ccc(Cl)cc2)c(=O)c2ccccc12 | -0.93
37 | O=C(O)CCNC(=O)Cn1cnc2sc3c(c2c1=O)CCCC3 | 1.62
38 | COc1ccc(-c2c(C(F)(F)F)oc3cc(O)ccc3c2=O)cc1 | 0.21
39 | COc1ccc(C=NCCC2(c3ccc(OC)cc3)CCOC(C)(C)C2)cc1 (stereo not drawn) | -0.17
40 | CC1CCC(NS(=O)(=O)c2ccc3c(c2)oc(=O)n3C)CC1 (stereo not drawn) | -0.87
41 | O=c1oc2ccc3ccccc3c2cc1-c1nc(-c2ccccc2)cs1 | 0.88
42 | Cc1ccc(-n2nc3c(c2NC(=O)c2ccccc2F)CS(=O)(=O)C3)c(C)c1 | -0.44
43 | Nc1nnc2c(n1)-c1ccccc1C2=O | 0.84
44 | CN1CCN(C(=O)c2cnn3c(C(F)(F)F)cc(-c4ccc(Br)cc4)nc23)CC1 | -0.34
45 | CCNS(=O)(=O)c1cc(-c2nnc(Nc3cccc(C(F)(F)F)c3)c3ccccc23)ccc1C | -0.06
46 | CCOP(=O)(Cc1cc(C(C)(C)C)c(O)c(C(C)(C)C)c1)OCC | -1.02
47 | CCOC(=O)c1c(O)cc2ccccc2c1O | 0.14
48 | Cc1ccc(-c2nnn(CC(=O)Nc3ccc(OC(F)(F)F)cc3)n2)cc1 | 0.34
49 | Cc1cc(C)cc(-n2nc3c(c2NC(=O)CCCCl)CSC3)c1 | -0.91
50 | O=S1(=O)N=C(N2CCCCC2)c2ccccc21 | 2.63
51 | COc1ccc(C2/C(=C(\O)c3ccccc3)C(=O)C(=O)N2CO)cc1 (stereo not drawn) | -0.38
52 | Cc1ccc(-c2cc3nc(C)cc(C(F)(F)F)n3n2)cc1 | -0.75
53 | S=c1[nH]c(-c2ccc(Cl)cc2)cn1-c1cccc(Cl)c1 | -0.55
